Assay results published in PubChem BioAssay (NCATS).
Results filed as inconclusive are left out. Activity calls are given as the source filed them. Unless noted, calls follow the shape of the full dose curve.

Key:
[1] = qHTS for Inhibitors of the Functional Ribonucleoprotein Complex (vRNP) of Lassa (LASV) Arenavirus: LASV Primary Screen - GLuc reporter signal (AID 1347082; calls by dose curve; tested in HEK293 reporter line; also: nearly all actives have a fitted effect of over 60% in size)
[2] = qHTS for Inhibitors of the Functional Ribonucleoprotein Complex (vRNP) of Lassa (LASV) Arenavirus: Viability assay - alamar blue signal for LASV Primary Screen (AID 1347083; calls by dose curve; tested in HEK293 reporter line; also: nearly all actives have a fitted effect of over 80% in size)
[3] = qHTS for Inhibitors of the Functional Ribonucleoprotein Complex (vRNP) of Lymphocytic Choriomeningitis Arenaviruses (LCMV): Viability assay - alamar blue signal for LCMV Primary Screen (AID 1347085; calls by dose curve; tested in HEK293 reporter line; also: nearly all actives have a fitted effect of over 80% in size)
[4] = target: Nucleoprotein (Lymphocytic choriomeningitis virus (strain Armstrong)) (UniProt P09992); experiment: qHTS for Inhibitors of the Functional Ribonucleoprotein Complex (vRNP) of Lymphocytic Choriomeningitis Arenaviruses (LCMV): LCMV Primary Screen - GLuc reporter signal (AID 1347086); also: nearly all actives have a fitted effect of over 70% in size
% is scaled to controls: 0 for no effect and ±100 for the full control effect.
Also: series mostly up to about 57 µM.

Chain of Nucleoprotein (Lymphocytic choriomeningitis virus (strain Armstrong)) (P09992 whole entry, looked up): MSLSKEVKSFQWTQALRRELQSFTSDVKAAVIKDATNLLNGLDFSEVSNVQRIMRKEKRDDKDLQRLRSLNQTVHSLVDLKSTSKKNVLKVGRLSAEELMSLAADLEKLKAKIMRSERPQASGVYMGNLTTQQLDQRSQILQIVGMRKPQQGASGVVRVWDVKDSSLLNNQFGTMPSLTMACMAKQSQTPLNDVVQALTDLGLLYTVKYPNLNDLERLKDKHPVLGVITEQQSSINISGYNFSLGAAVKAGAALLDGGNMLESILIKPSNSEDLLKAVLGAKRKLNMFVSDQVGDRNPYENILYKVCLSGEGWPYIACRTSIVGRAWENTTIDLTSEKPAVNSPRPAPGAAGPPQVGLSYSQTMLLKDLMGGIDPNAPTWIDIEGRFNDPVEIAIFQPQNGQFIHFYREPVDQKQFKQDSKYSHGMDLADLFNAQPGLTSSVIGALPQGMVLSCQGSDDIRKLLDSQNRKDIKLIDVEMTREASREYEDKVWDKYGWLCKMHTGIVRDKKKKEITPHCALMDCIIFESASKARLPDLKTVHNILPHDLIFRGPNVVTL

CCCNC(C)C(=O)Nc1c(C)csc1C(=O)OC (stereo not given)
inactive: Potency [1] | Potency [2] | Potency [3] | Potency [4]

C[N+](C)(CCOc1ccccc1)Cc1cccs1
inactive: Potency [1] | Potency [2] | Potency [3] | Potency [4]

CCCCCCCC(=O)[O-].CCCCCCCC(=O)[O-].[Zn+2]
inactive: Potency [1] | Potency [2] | Potency [3] | Potency [4]

CCOCCn1c(C2CCN(CCc3ccc(C(C)(C)C(=O)O)cc3)CC2)nc2ccccc21
inactive: Potency [1] | Potency [2] | Potency [3] | Potency [4]

CCCCCCCC/C=C\CCCCCCCC(=O)NCc1ccc(O)c(OC)c1
inactive: Potency [1] | Potency [2] | Potency [3] | Potency [4]

Cc1ncc(CO)c(CO)c1O
inactive: Potency [1] | Potency [2] | Potency [3] | Potency [4]

CC(=O)c1cc2ccccc2s1
inactive: Potency [1] | Potency [2] | Potency [3] | Potency [4]

CCn1nc(C(=O)O)c(=O)c2cc3c(cc21)OCO3
inactive: Potency [1] | Potency [2] | Potency [3] | Potency [4]

COc1cnc(NS(=O)(=O)c2ccc(N)cc2)nc1
inactive: Potency [1] | Potency [2] | Potency [3] | Potency [4]

Nc1c[n+](N2CCOCC2)no1
inactive: Potency [1] | Potency [2] | Potency [3] | Potency [4]

Nc1ccc(S(=O)(=O)NC(=O)c2ccccc2)cc1
inactive: Potency [1] | Potency [2] | Potency [3] | Potency [4]

Cc1c(C(C)C)c(=O)n(-c2ccccc2)n1C
inactive: Potency [1] | Potency [2] | Potency [3] | Potency [4]

O=C(CCCl)NCc1ccccc1
inactive: Potency [1] | Potency [2] | Potency [3] | Potency [4]

O=C(O)/C=C\C(=O)O
inactive: Potency [1] | Potency [2] | Potency [3] | Potency [4]

COc1cc(-c2ccc(=O)[nH]n2)ccc1OC(F)F
inactive: Potency [1] | Potency [2] | Potency [3] | Potency [4]

NCc1ccc(S(N)(=O)=O)cc1
inactive: Potency [1] | Potency [2] | Potency [3] | Potency [4]

Cc1cc(OI)c(C(C)C)cc1-c1cc(C(C)C)c(OI)cc1C
inactive: Potency [1] | Potency [2] | Potency [3] | Potency [4]

CC(=O)N(c1onc(C)c1C)S(=O)(=O)c1ccc(N)cc1
inactive: Potency [1] | Potency [2] | Potency [3] | Potency [4]

Nc1ncnc2c1ncn2[C@@H]1O[C@H](CO)[C@@H](O)[C@H]1O
inactive: Potency [1] | Potency [2] | Potency [3] | Potency [4]

CCOC(=O)/C=C(C)/C=C/C=C(C)/C=C/c1c(C)cc(OC)c(C)c1C
inactive: Potency [1] | Potency [2] | Potency [3] | Potency [4]

O=C1c2ccccc2CCc2ccccc21
inactive: Potency [1] | Potency [2] | Potency [3] | Potency [4]

Cc1nc2ccccn2c(=O)c1CCN1CCC(C(=O)c2ccc(F)cc2)CC1
inactive: Potency [1] | Potency [2] | Potency [3] | Potency [4]

Cn1c(=O)c2[nH]c(Br)nc2n(C)c1=O
inactive: Potency [1] | Potency [2] | Potency [3] | Potency [4]

Cc1cc2c(cc1S(N)(=O)=O)S(=O)(=O)CCC2
inactive: Potency [1] | Potency [2] | Potency [3] | Potency [4]

CC(CC(C#N)(c1ccccc1)C(C)C)N(C)C (stereo not given)
inactive: Potency [1] | Potency [2] | Potency [3] | Potency [4]

Oc1ccccc1C=NCc1ccccc1
inactive: Potency [1] | Potency [2] | Potency [3] | Potency [4]

Cc1ccc(S(=O)(=O)NC(=O)NC2CCCCCCC2)cc1
inactive: Potency [1] | Potency [2] | Potency [3] | Potency [4]

CC(C)C[C@H](NC(=O)CNC(=O)[C@H](Cc1ccc(O)cc1)NC(=O)[C@H](CO)NC(=O)[C@H](Cc1c[nH]c2ccccc12)NC(=O)[C@H](Cc1cnc[nH]1)NC(=O)[C@@H]1CCC(=O)N1)C(=O)N[C@@H](CCCN=C(N)N)C(=O)N1CCC[C@H]1C(=O)NCC(N)=O (stereo in doubt)
inactive: Potency [1] | Potency [2] | Potency [3] | Potency [4]

O=C(/C=C/c1ccccc1)OCc1ccccc1
inactive: Potency [1] | Potency [2] | Potency [3] | Potency [4]

CC1CN(c2cc3c(cc2F)c(=O)c(C(=O)O)cn3-c2ccc(F)cc2F)CCN1 (stereo not given)
inactive: activity change, negative = inhibition [1] 7.88% [at 5.82 µM] | activity change, negative = reduced viability [2] 9.98% [at 5.82 µM] | activity change, negative = lower viability [3] 2.49% [at 5.82 µM] | activity change, negative = inhibition [4] -0.151% [at 5.82 µM]

NC(=O)c1ccccc1O
inactive: Potency [1] | Potency [2] | Potency [3] | Potency [4]

O=S(=O)(O)CCS
inactive: Potency [1] | Potency [2] | Potency [3] | Potency [4]

CCc1cc(S(=O)(=O)O)c2cc(C(C)C)cccc1-2
inactive: Potency [1] | Potency [2] | Potency [3] | Potency [4]

CCOc1ccc(NS(=O)(=O)c2ccc(N)cc2)nn1
inactive: Potency [1] | Potency [2] | Potency [3] | Potency [4]

CC[C@H]1OC(=O)[C@H](C)[C@@H](O[C@H]2C[C@@](C)(OC)[C@@H](O)[C@H](C)O2)[C@H](C)[C@@H](O[C@@H]2O[C@H](C)C[C@H](N(C)C)[C@@H]2O)[C@](C)(O)C[C@@H](C)CN(C)[C@H](C)[C@@H](O)[C@]1(C)O
inactive: Potency [1] | Potency [2] | Potency [3] | Potency [4]
